Measurements as given in PubChem BioAssay AID2100 (National Center for Advancing Translational Sciences (NCATS), 2009).
In all, about 300,000 compounds went through this assay and about 1,200 (0.4%) were called active. Another 3% or so got no clear call; they are omitted. This is one part of a sample in which actives are shown more often than they occur. Values without a mark were called inactive. Calls come from the whole dose curve; as a rule, active = well fitted inhibition curve with a large enough effect; inconclusive = small, poorly fitted or top-dose-only effect, or another doubt; inactive = no such curve, though single readings can be large or run the other way.

target: Lysosomal alpha-glucosidase (Homo sapiens) (UniProt P10253); test: qHTS Assay for Inhibitors and Activators of Human alpha-Glucosidase Cleavage of Glycogen; settings: recombinant GAA, glycogen substrate, Amplex Red glucose oxidase fluorescence; series mostly up to 76.3 µM; activity change, negative = inhibition: at the top concentration;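 note: the screen sought inhibitors and activators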;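 for activity change, negative = inhibition: 0% = full enzyme reaction and -100% = no-enzyme basal signal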
Source text: NIH Chemical Genomics Center [NCGC] NIH Molecular Libraries Probe Production Centers Network [MLPCN] MLPCN Grant: R03 MH084841-01 Assay Submitter (PI): Wei Zheng NCGC Assay Overview: Alpha-glucosidase is responsible for the hydrolysis of terminal, non-reducing 1,4-linked alpha-D-glucose residues, which releases alpha-D-glucose. It is a lysosomal hydrolase that is required for the degradation of a small percentage (1-3%) of cellular glycogen in humans. Deficiency of this enzyme results in glycogen-storage disease type II (GSDII), also referred to as Pompe disease, an autosomal recessive disorder. Structurally normal glycogen is accumulated in the lysosomes and cytoplasm in affected patients, primarily in muscle tissues. Excessive glycogen storage within lysosomes may interrupt normal functioning of other organelles and leads to cellular injury. In turn, this leads to enlargement and dysfunction of the entire organ involved (eg: cardiomyopathy and muscle weakness). It has been reported that the improper folding and trafficking of alpha-glucosidase resulting from genetic mutations may account for a significant number of Pompe patients. […] We optimized this alpha-glucosidase assay in 1536-well plate format for identification of novel small molecule inhibitors or activators with structures other than the sugar analogs in order to develop new pharmacological chaperones. Previous assays of alpha-Glucosidase have utilized a non-natural fluorescent substrate to probe enzyme activity. The present assay measures enzyme activity on glycogen using a coupled-assay system to glucose oxidase.
NCGC Assay Protocol Summary: This is an enzyme assay using glycogen from bovine liver (Sigma catalog #: G0885) as the substrate and recombinant human alpha-glucosidase as the enzyme preparation. Upon hydrolysis of the substrate, the glucose product can be detected using the Amplex Red Glucose Oxidase Assay Kit (Invitrogen catalog #: A22189). The product of this reaction can be read with a fluorescence plate reader with an excitation at 573 nm and an emission at 610 nm. Data were normalized to the controls for basal activity (without enzyme) and 100% activity (with enzyme). The AC50 values were determined from concentration-response data modeled with the standard Hill equation. Assay buffer for enzyme reaction: 50 mM citric acid (titrated with potassium phosphate to pH 5.0), 0.01% Tween-20 (pH 5.0 is an optimal condition for this enzyme assay) Assay buffer for Amplex Red reaction: Tris-HCl, pH 7.5 1536-well assay protocol for the alpha-glucosidase assay: (1) Add 2 ul/well alpha-glucosidase enzyme solution (4 nM final) (2) Add 23 nL compounds in DMSO solution. The final titration was 0.7 nM to 77 uM. (3) Add 1 ul of glycogen substrate solution (30 ug) (4) Incubate at 37 C for 40 min (5) Add 2 ul tris-HCl buffer with Amplex Red reagents (6) Incubate 45 min at room temperature. (7) Detect the assay plate in a ViewLux plate reader (PerkinElmer) with Ex=573 nm and Em=610nm. Keywords: Alpha-glucosidase, Pompe Disease, pharmacological chaperone, chaperone therapy, high throughput screening, alpha-glucosidase inhibitor, MLSMR, MLSCN, NIH Roadmap, qHTS and NCGC
Potency is the fitted concentration of half-maximal effect.

| SMILES | activity change, negative = inhibition | Potency |
| --- | --- | --- |
| Cn1cnc([N+](=O)[O-])c1Sc1n[nH]c(N)n1 | -4.82% [at 76.4 µM] | – |
| CCOC(=O)c1c(NC(=O)/C(C#N)=C/c2ccccc2)sc2c1CCC2 | 0.505% | – |
| CC(=O)Oc1cccc(N2C(=O)CC(Nc3ccc(N4CCOCC4)cc3)C2=O)c1 (stereo not drawn) | – | 35.5 µM (active) |
| COc1ccccc1CNC(=O)c1ccc(NC(=O)N2CC(C)Sc3ccccc32)cc1 (stereo not drawn) | -7.96% | – |
| Cc1cc(Nc2ccccc2)n(CCC#N)n1 | – | 19.8 µM (active) |
| S=C(NCCc1ccccc1)N1CCCCC1 | 4.13% [at 76.4 µM] | – |
| O=C(CN1CCN(c2ccccc2)CC1)Nc1ccc(F)cc1 | -5.55% [at 76.4 µM] | – |
| CC1=CC(C)(C)N(C(=O)CSc2nnc(-c3ccccc3)o2)c2ccc(C)cc21 | -4.74% [at 76.4 µM] | – |
| CCS(=O)(=O)N1CCc2cc(C(=O)N3CCN(c4ccccc4OC)CC3)ccc21 | -12.8% | – |
| CCCOc1cccc(C(=O)Nc2cccc(NC(=O)c3ccc(C(C)(C)C)cc3)c2)c1 | -11.6% | – |
| COc1ccc(S(=O)(=O)Nc2cc3c(C(=O)OC(C)C)c(C)oc3c3ccccc23)cc1 | 11.4% | – |
| CCOC(=O)c1c(NC(=S)NC)sc2c1CCCC2 | -1.18% [at 76.4 µM] | – |
| O=C(COC(=O)c1ccccc1C(=O)N1CCN(c2ccccc2)CC1)NCc1ccccc1 | -1.56% [at 76.4 µM] | – |
| CC1=C(C(=O)OCc2ccc(C)cc2)C(c2ccccc2Cl)CC(=O)N1 (stereo not drawn) | 8.08% | – |
| COc1ccc(NC(=O)NC(C)c2c(-n3cccc3)sc(C)c2C)cc1OC (stereo not drawn) | 8.49% | – |
| COC(=O)Nc1sc2nc(C)cc(C)c2c1-n1cccc1 | 0.68% [at 76.4 µM] | – |
| Cc1ccccc1-c1nc(CS(=O)(=O)CC(=O)Nc2cc(Cl)cc(Cl)c2)c(C)o1 | -7.14% | – |
| O=C(NNC(=O)c1ccc(Cl)cc1Cl)c1cccs1 | -13.2% [at 76.4 µM] | – |
| Cc1ccc(Cn2c(CCCNC(=O)C3CCCCC3)nc3ccccc32)cc1 | -13.5% | – |
| COc1ccc(CNC(=O)c2cc3c(-c4ccccc4F)nn(C)c3s2)c(OC)c1 | -14.3% | – |
| Cc1cc(C)n2nc(C(=O)Oc3ccc4c(c3)OCO4)nc2n1 | – | 12.5 µM (active) |
| COc1ccc(S(=O)(=O)c2cn(C)c3cc(N4CCCCC4)c(F)cc3c2=O)cc1 | -7.63% | – |
| Cc1ccc(/C=N/NC(=O)CSc2nc3ccccc3o2)cc1 | -4.49% [at 76.4 µM] | – |
| Cc1cccc(NC(=O)N2CCC(CN3CCc4ccccc4C3)CC2)c1C | 9.41% | – |
| CCOc1ccc(CNC(=O)C2CCCN(S(=O)(=O)N(CC)c3ccc(OCC)cc3)C2)cc1 (stereo not drawn) | -5.42% | – |
| CCCOc1ccc(C2c3c(-c4ccccc4O)n[nH]c3C(=O)N2Cc2cccnc2)cc1 (stereo not drawn) | -14.1% | – |
| CCCOc1ccc(N/C=C/C(=O)C(C)(C)C)cc1 | – | 31.6 µM (active) |

| SMILES | activity change, negative = inhibition | Potency |
| --- | --- | --- |
| Cc1cc(C(=O)NNS(=O)(=O)c2ccccc2C(F)(F)F)nn1C(C)(C)C | -13.5% [at 76.4 µM] | – |
| Cc1c(CC(=O)N2CCN(C(=O)C3COc4ccccc4O3)CC2)c(=O)oc2c(O)c(O)ccc12 (stereo not drawn) | – | 6.31 µM (active) |
| O=C(CS(=O)(=O)c1ccc(C(F)(F)F)cn1)NNC(=O)c1ccccc1 | -2.4% [at 76.4 µM] | – |
| Cc1ccc(C)n1-c1nnc(N2CCC(C(=O)NCc3ccc(F)cc3)CC2)s1 | 5.06% | – |
| O=C(Cn1nc(C(F)(F)F)c2c1CCCC2)Nc1ccc(Cl)cc1 | 9.38% | – |
| Cc1cccc(NC(=O)c2cc3c(C)nn(-c4ccccc4)c3s2)c1 | -2.14% | – |
| Cc1ccc(NC(=O)c2nc(S(=O)(=O)Cc3cccc(C)c3)ncc2Cl)cc1 | 9.9% | – |
| Cc1ccc2nc(C)cc(N/N=C/c3ccc(F)cc3)c2c1 | -2.53% [at 76.4 µM] | – |
| O=C(Nc1ccccc1)Nc1ccc(C(F)(F)F)cn1 | 5.88% [at 76.4 µM] | – |
| COc1cccc2c(N/N=C/c3ccco3)cc(C)nc12 | – | 8.84 µM (active) |
| CCN1C(=O)c2cccc3c(S(=O)(=O)Nc4ccccc4O)ccc1c23 | -4.12% [at 76.4 µM] | – |
| COc1cccc(-c2nc(CS(=O)(=O)CC(=O)N3CCN(c4cc(C)ccc4C)CC3)c(C)o2)c1 | -17% | – |
| COc1ccc(N2CCN(S(=O)(=O)c3ccc4c(c3)NC(=O)C(C)C(=O)N4)CC2)cc1 (stereo not drawn) | 7.77% | – |
| Cc1cccc(OCCSc2nc3ccccc3n2CC(=O)N2CCCCC2)c1C | 12% | – |
| COc1ccc(-c2cc(C(F)(F)F)nc(SCC(=O)N(C)Cc3ccccc3)n2)cc1OC | 7.48% | – |
| CCN1C(=O)c2cccc3c(N)ccc1c23 | – | 28.2 µM (active) |
| Cc1ccc(S(=O)(=O)Nc2ccccc2CNc2c(C)n(C)n(-c3ccccc3)c2=O)cc1 | – | 28.2 µM (active) |
| CCn1c(SCC(=O)N/N=C/c2ccncc2)nc2ccccc21 | 0.69% [at 76.4 µM] | – |
| Cc1nc(NNC(=O)c2ccccc2)cc(-c2ccccc2)n1 | – | 22.4 µM (active) |
| CCN(CC)S(=O)(=O)c1nnc(NC(=O)COc2ccccc2Cl)s1 | -4.77% | – |
| C/C(=N\Nc1nc2ccccc2[nH]1)c1cccs1 | – | 25.1 µM (active) |
| Cc1csc(NC(=O)NC2(C(F)(F)F)Oc3ccccc3O2)n1 | – | 8.84 µM (active) |
| CCc1ccc(NC(=O)C2CCCN2S(=O)(=O)c2ccc3nc(-c4ccccc4)[nH]c3c2)cc1 (stereo not drawn) | -14.4% | – |
| CC(=O)Nc1ccc(NC(=O)CCCc2nc(-c3ccc(C(C)(C)C)cc3)no2)cc1 | 12.5% | – |
| COC(=O)c1cc(S(=O)(=O)N2CCN(c3cc(Cl)ccc3C)CC2)c[nH]1 | 5.27% | – |
| CCCS(=O)(=O)c1c(Nc2ccccc2C)sc(C(=O)c2ccccc2)c1N | -9.74% | – |
